Several values for one entry are separate records, joined by “and”; a condition that tells them apart may be missing. Equal entries are not always repeated. Out of some 6,400 compounds screened, about 610 (9.5%) were called active. Rule as the data show it: active = activity change below about -70%; inconclusive = no clear call, values can overlap the other calls; inactive = above that. What follows is part of a selection rich in actives, with near analogues and random picks from the rest. More than one record can exist for a structure, and the calls need not agree.
Experiment: Toxoplasma gondii ME49Luc growth in HeLa cells, luciferase, no IFN-y, primary screen (AID 1259421)
Details: T. gondii ME49Luc in HeLa, 72 h, stronger effect = lower value, concentration not given here

Row | Compound | activity change, negative = inhibition
1 | CC(=O)O.CC(=O)O.[Cl][Pt+2][Cl].[NH-]C1CCCCC1.[NH2-] | 1.41% (inactive)
2 | C=CC(=O)Nc1cccc(Oc2nc(Nc3ccc(N4CCN(C)CC4)cc3)ncc2Cl)c1 | -59.1% (inactive)
3 | COc1cccc(N2CCN(C3=Nc4c(F)cccc4[C@H](CC(=O)O)N3c3cc(C(F)(F)F)ccc3OC)CC2)c1 | -1.57% (inactive)
4 | NC(N)=NC(=O)c1nc(Cl)c(N2CCCCCC2)nc1N | 3.26% (inactive)
5 | Nc1nc(Cl)nc2c1ncn2[C@H]1C[C@H](O)[C@@H](CO)O1 | -37.2% (inactive)
6 | CC1CCCC(C)N1 (configuration not stated) | 19.7% (inactive)
7 | COC(=O)NC(C)CNc1nccc(-c2cn(C(C)C)nc2-c2cc(Cl)cc(NS(C)(=O)=O)c2F)n1 (configuration not stated) | -71.5% (active)
8 | NC(=O)C1CC2(NC(=O)NC2=O)c2cc(F)ccc2O1 (configuration not stated) | 12.6% (inactive)
9 | CCOC(=O)[C@H](CCc1ccccc1)N[C@H](C)C(=O)N1C2CCCCC2C[C@H]1C(=O)O (some centres not stated) | 14.3% (inactive) and 13.5% (inactive)
10 | C#C[C@]1(O)CCC2C3CCC4=Cc5oncc5C[C@]4(C)C3CC[C@@]21C (some centres not stated) | -82.2% (active) and -83.7% (active)
11 | CN(C)CCOc1ccc(-c2nc(-c3ccc4c(c3)CC/C4=N\O)c(-c3ccncc3)[nH]2)cc1 | -76.7% (active)
12 | CC1(C)C(=O)[C@@H]2C[C@@]3(O)C4=CC(=O)O[C@@H](c5ccoc5)[C@]4(C)CCC3[C@@](C)(C2=O)[C@H]1CC(=O)O (some centres not stated) | 0.589% (inactive)
13 | Cc1ccc(/C(=C/CN2CCCC2)c2ccccn2)cc1 | -1.47% (inactive)
14 | O=C(O)CCc1nc2ccccc2[nH]1 | 7.52% (inactive) and 21.6% (inactive)
15 | CO[C@@H]1[C@H](O)[C@@H](CO)O[C@H]1n1cnc2c(NC3CCCCC3)ncnc21 | 2.27% (inactive)
16 | Cc1cc(C)c(Nc2ccnc(Nc3ccc(C#N)cc3)n2)c(C)c1 | -44.9% (inactive)
17 | CCN(CC)CCC(=O)N1c2ccccc2Sc2ccc(Cl)cc21 | 17.9% (inactive)
18 | CCC1(c2cnc[nH]2)Cc2ccccc2C1 | 52.1% (inactive)
19 | CCNC(=O)Nc1ccc(-c2nc3c(c(N4CCOC[C@@H]4C)n2)CCN(C2COC2)C3)cc1 | -37.1% (inactive)
20 | Cc1cccn2c(=O)c(-c3nn[nH]n3)cnc12 | 0.433% (inactive)
21 | Cc1cccc(-c2[nH]c(C(C)(C)C)nc2-c2ccc3nccnc3c2)n1 | -81% (active)
22 | S=P(N1CC1)(N1CC1)N1CC1 | 7.66% (inactive)
23 | O=C(O)c1ccc(N2C(=O)/C(=C/c3ccc(-c4ccc([N+](=O)[O-])cc4)o3)C=C2c2ccccc2)cc1 | 14.9% (inactive)
24 | O=C(O)[C@H]1CN(CCCP(=O)(O)O)CCN1 | 4.53% (inactive)
25 | CN(C)c1ccc(C(=C2C=CC(=[N+](C)C)C=C2)c2ccc(N(C)C)cc2)cc1 | -90.8% (active) and -81% (active)
26 | CSc1nc(NC2CCCC2)c([N+](=O)[O-])c(NC2CCCC2)n1 | 15.2% (inactive) and 17.7% (inactive)

Row | Compound | activity change, negative = inhibition
27 | C[C@@]12CCC3[C@@](CC[C@@H]4[C@](C)(C(=O)O)CCC[C@@]34C)(CC1=O)C2 (some centres not stated) | 7.66% (inactive)
28 | CNC(=O)C1OC(n2cnc3c(NCc4cccc(I)c4)ncnc32)C(O)C1O (configuration not stated) | 5.36% (inactive)
29 | C1CCC2(CC1)CCNCC2 | -1.4% (inactive)
30 | C[C@H](/C=C/[C@H](C)C(C)(C)O)[C@H]1CC[C@H]2/C(=C/C=C3C[C@@H](O)C[C@H](O)C3)CCC[C@]12C | 20.9% (inactive)
31 | C[C@H]1[C@@H](O)O[C@@H]2O[C@@]3(C)CC[C@H]4[C@H](C)CC[C@@H]1[C@@]24OO3 | -93.7% (active)
32 | N#Cc1ncccn1 | 3.94% (inactive)
33 | Fc1ccc2nc(CCC#Cc3ccccn3)cn2c1 | 1.01% (inactive)
34 | FC(F)(F)C(F)(F)C(F)(F)C(F)(F)C(F)(F)C(F)(F)C(F)(F)C(F)(F)Br | 2.95% (inactive)
35 | Cc1ccccc1-c1cc(N2CCN(C)CC2)ncc1N(C)C(=O)C(C)(C)c1cc(C(F)(F)F)cc(C(F)(F)F)c1 | -80.1% (active)
36 | Cn1cnnc1Sc1c([N+](=O)[O-])ncn1C | 23.4% (inactive) and 9.93% (inactive)
37 | CN(C)C/C=C/C(=O)Nc1cc2c(Nc3ccc(F)c(Cl)c3)ncnc2cc1O[C@H]1CCOC1 | -87.8% (active)
38 | CC(=O)N[C@H]1CSSC[C@@H](C(N)=O)NC(=O)[C@H](C(C)C)NC(=O)[C@H](C)NC(=O)[C@H](Cc2cnc[nH]2)NC1=O | -4.46% (inactive)
39 | CN1CCN(c2nc(C3=C(c4c[nH]c5ccccc45)C(=O)NC3=O)c3ccccc3n2)CC1 | -9.55% (inactive)
40 | c1ccc(COCCCc2cnc[nH]2)cc1 | -41.7% (inactive) and 17.9% (inactive)
41 | CC(=O)Oc1ccc2c(c1C(C)C)CCC1C(C)(C)CCC[C@]21C (some centres not stated) | -4.41% (inactive)
42 | Nc1ncn([C@H]2C[C@H](O)[C@@H](CO)O2)c(=O)n1 | 35.6% (inactive)
43 | CN1CCN(c2cccc(Nc3nc4c(-c5ccc(S(C)(=O)=O)cc5)cccn4n3)c2)CC1 | -0.0052% (inactive)
44 | CCCC[C@H](NC(=O)[C@@H]1[C@@H]2[C@H](CN1C(=O)[C@@H](NC(=O)NC1(CS(=O)(=O)C(C)(C)C)CCCCC1)C(C)(C)C)C2(C)C)C(=O)C(=O)NC1CC1 | 23.2% (inactive)
45 | COc1ccc(-c2cc(=O)c3c(O)c(OC)c(O)cc3o2)cc1OC | 48.9% (inactive)
46 | COCC(=O)O[C@]1(CCN(C)CCCc2nc3ccccc3[nH]2)CCc2cc(F)ccc2[C@@H]1C(C)C | -74.4% (active) and -72.6% (active)
47 | CNC(=O)c1ccccc1Nc1nc(Nc2ccc3c(c2OC)CCC[C@H](N2CCN(CCO)CC2)C3)ncc1Cl | -74.8% (active)
48 | CN(C)Cc1ccc(S(=O)(=O)n2ccc(/C=C/C(=O)NO)c2)cc1 | -84.8% (active)
49 | CC(O)CN(CCN(CC(C)O)CC(C)O)CC(C)O (configuration not stated) | 15.4% (inactive)
50 | COC(=O)C[C@H]1C(C)(C)C2(O)OC34CC2C(=O)[C@]1(C)C3CC[C@]1(C)C4=CC(=O)O[C@H]1c1ccoc1 (some centres not stated) | -5.47% (inactive)
51 | Cc1oc2nc3c(c(NC(=O)CN4CCCC4=O)c2c1C)CCCC3 | 1.4% (inactive)
52 | [Cl][Ru]([Cl])([Cl])[Cl].c1ccc2[nH]ncc2c1.c1ccc2[nH]ncc2c1 | 8% (inactive)

Row | Compound | activity change, negative = inhibition
53 | CC[C@@H]1OC(=O)C[C@@H](O)[C@H](C)[C@@H](O[C@@H]2O[C@H](C)[C@@H](O)[C@H](N(C)C)[C@H]2O)[C@@H](CCN2C[C@H](C)C[C@H](C)C2)C[C@@H](C)C(=O)/C=C/C(C)=C\[C@@H]1CO[C@@H]1O[C@H](C)[C@@H](O)[C@@H](OC)[C@H]1OC | 17.5% (inactive)
54 | CNc1ncnc2c1ncn2[C@@H]1O[C@H](CO)[C@@H](O)[C@H]1O | 13.6% (inactive)
55 | N[C@@H]1CN(c2c(F)cc3c(=O)c(C(=O)O)cn([C@@H]4C[C@@H]4F)c3c2Cl)CC12CC2 | -6.27% (inactive)
56 | CC(=O)N[C@@H](Cc1ccccc1)C(=O)O | 16.5% (inactive)
57 | O=C1c2ccccc2C(=O)C1c1ccccc1 | -3.55% (inactive)
58 | OC[C@H]1O[C@@H](n2cnc3c(NCc4ccco4)ncnc32)[C@H](O)[C@@H]1O | -71.9% (active)
59 | C=CC(=O)Nc1cccc(Sc2nc(Nc3ccc(N4CCN(C)CC4)cc3)ncc2Cl)c1 | -58.5% (inactive)
60 | Cn1cnc2cc3c(Nc4cccc(Br)c4)ncnc3cc21 | -18.1% (inactive)
61 | N[C@H](C(=O)O)[C@@H]1CC(Cl)=NO1 | -72.2% (active)
62 | CN1CCN(c2ccc3nc(-c4c(N)c5c(F)cccc5[nH]c4=O)[nH]c3c2)CC1 | -36.1% (inactive) and -79.7% (active)
63 | CC(C)c1cc(/C=C(\C#N)C(=O)NCCCc2ccccc2)cc(C(C)C)c1O | -46.1% (inactive)
64 | OCCN1CCN(CC/C=C2/c3ccccc3Sc3ccc(Cl)cc32)CC1 | -82.3% (active)
65 | CCCCCCCCc1ccc(-c2ccc(C(=O)O)cc2)cc1 | 18% (inactive)
66 | COc1cc(NC(=O)c2ccccn2)ccc1Cl | 132% (inactive)
67 | COc1ccc(CCN(C)CCCN2CCc3cc(OC)c(OC)cc3CC2=O)cc1OC | 10.1% (inactive)
68 | COC(=O)[C@H](Cc1ccc([N+](=O)[O-])cc1)NC(=O)c1cccc2ccccc12 | 3.56% (inactive)
69 | COC(=O)[C@@H]1CC(=O)O[C@H](C)C/C=C/C=C/[C@H](O)[C@H](C)C[C@H](CC=O)[C@H](OC2O[C@H](C)[C@@H](OC3C[C@@](C)(O)[C@@H](OC(=O)CC(C)C)[C@H](C)O3)[C@H](N(C)C)[C@H]2O)[C@H]1OC (some centres not stated) | -63.5% (inactive)
70 | O=c1[nH]cc(F)c(=O)[nH]1 | -79.7% (active) and -73.9% (active)
71 | Clc1cccc(Nc2nnc(-c3ccccc3)c3ccccc23)c1 | -1.93% (inactive) and 0.598% (inactive)
72 | O=c1oc(-c2ccc(C(F)(F)F)cc2)nn1Cc1cc(Cl)ccc1O | 24.7% (inactive) and -12.8% (inactive)
73 | O=c1c(-c2ccc(O)cc2)coc2c([C@@H]3O[C@H](CO)[C@@H](O)[C@H](O)[C@H]3O)c(O)ccc12 | -0.619% (inactive)
74 | NC1(C(=O)N[C@@H](CCO)c2ccc(Cl)cc2)CCN(c2ncnc3[nH]ccc23)CC1 | 9.43% (inactive)
75 | NC(=O)/N=N/C(N)=O | 7.42% (inactive)
76 | CCN(CC)CC1CCCCN1CC(=O)N1c2ccccc2C(=O)Nc2cccnc21 (configuration not stated) | 5.74% (inactive) and 8.21% (inactive)
77 | C=C(C)[C@@H]1CC[C@]2(CO)CC[C@]3(C)[C@H](CC[C@@H]4[C@@]5(C)CC[C@H](O)C(C)(C)[C@@H]5CC[C@]43C)[C@@H]12 | 19.1% (inactive)

Source: PubChem BioAssay AID1259421 (Broad Institute, 2018)
